Test systems include T-47D breast; BT-549 breast; MDA-MB-435 melanoma; SW-620 colon; MCF7 breast; HCC-2998 colon; KM12 colon; HCT-116 colon.
Common to all, as to experiment: NCI-60 one-dose screen, 48 h (100 = growth as untreated, 0 = no growth, -100 = all killed)
Holding throughout (settings): 10 µM unless noted

Compounds without any hit were thinned out: in the full panel of roughly 83,000, 20% have a hit.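 Cell lines were cultured in 96-well plates, exposed to a single compound concentration, and assessed for percent growth 48 hours later.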 Values without a mark were called inactive. Activity calls are given as the source filed them. The calls were made as follows: active = growth percent below 10; inactive = the rest.

The results in this text go back to PubChem BioAssay (NCI).

Take `CCCn1cnc2c(c1=N)C(c1ccc(F)cc1)c1sc3c(F)cccc3c1O2` (centres undefined): the growth with T-47D breast was 53.9%; in the test with BT-549 breast, 63.9%; in the test with MDA-MB-435 melanoma, -35.6% (active); in the test with SW-620 colon, 25.1%; in the test with MCF7 breast, 15.1%; in the test with HCC-2998 colon, 76.9%. Besides, the growth in the test on KM12 colon is 36.1%.

Take `COc1ccc(/C=C/C(c2cc(OC)c(OC)c(OC)c2)n2cncn2)cc1` (centres undefined): the growth with T-47D breast is 30.8%; in the test with BT-549 breast, 45.5%; in the test on MDA-MB-435 melanoma, -9.62% (active); in the test with SW-620 colon, 26.6%; in the test with MCF7 breast it was 22.5%; with HCT-116 colon, 22%. Moreover, in the test with KM12 colon, the growth is 30.7%.

For `O=C1/C(=C2\SC(=S)N(C3CC3)C2=O)SC(=S)N1C1CC1`, the growth in the test with T-47D breast is 94.6%; in the test with BT-549 breast, 97.5%; with MDA-MB-435 melanoma it was 103%; in the test on SW-620 colon it was 98.4%; in the test with MCF7 breast, 91.6%; with HCC-2998 colon it was 102%. Besides, the growth in the test with KM12 colon is 101%.

As to `N#Cc1c(-c2ccccc2)nc(SCC(O)CN2CCOCC2)nc1N1CCOCC1` (centres undefined), the growth with T-47D breast was 26%; in the test with BT-549 breast, 29.5%; in the test with MDA-MB-435 melanoma, 53%; in the test on SW-620 colon, 78.6%; in the test on MCF7 breast it was 4.99% (active); in the test with HCC-2998 colon, 72.9%. In addition, the growth with KM12 colon was 69.1%.

With `CCN(CC)c1ccc(/C=N/NC(=O)Cc2ccc(Nc3ccnc(C(F)(F)F)c3)cc2)c(O)c1`, the growth is 27.6% in the test on T-47D breast; 41.9% in the test on BT-549 breast; 23.9% in the test on MDA-MB-435 melanoma; 35.6% in the test with SW-620 colon; 20.9% in the test with MCF7 breast; 19.6% with HCT-116 colon. In addition, in the test on KM12 colon, the growth was 41%.

Consider `CC(C)N1C(=O)/C(=c2\sc3n(c2=O)C2C(NN=3)N(C)C(=O)N2C)c2ccccc21` (centres undefined), for which the growth is 64.8% in the test on T-47D breast; 72.1% with BT-549 breast; -21.2% (active) in the test with MDA-MB-435 melanoma; 29.6% in the test on SW-620 colon; 21.4% in the test on MCF7 breast; 78.8% with HCC-2998 colon. Moreover, the growth in the test on KM12 colon was 44.2%.

Consider `CCN1CCN(c2cc(C)nc(N(CCNc3ccnc4cc(Cl)ccc34)Cc3ccc4c(c3)OCO4)n2)CC1`, for which the growth in the test on T-47D breast is -62.1% (active); in the test with BT-549 breast, 36.4%; with MDA-MB-435 melanoma, -66.3% (active); in the test with SW-620 colon it was 0.855% (active); in the test with MCF7 breast, -37.3% (active); in the test with HCT-116 colon it was -23.2% (active). For the same molecule, the growth in the test on KM12 colon was 5.74% (active).

Regarding `COc1cc(OC)c(/C=C/C(=O)c2c(O)cc(OC)c(C3CCN(C)CC3)c2OC)c(OC)c1`, the growth with T-47D breast was -74.5% (active); in the test on BT-549 breast, -6.55% (active); in the test with MDA-MB-435 melanoma it was -87.9% (active); with SW-620 colon it was -83.8% (active); in the test on MCF7 breast, -86.1% (active); with HCC-2998 colon it was -94.5% (active). Besides, the growth in the test with KM12 colon was -62% (active).

In the case of `Cc1cccc(N2CCC(=O)NC2=S)c1`, the growth was 105% with T-47D breast; 104% in the test on BT-549 breast; 106% in the test on MDA-MB-435 melanoma; 103% in the test on SW-620 colon; 97.1% with MCF7 breast; 95.4% in the test on HCC-2998 colon. Also, in the test on KM12 colon, the growth is 107%.

With `CCN(CC)CCCOc1ccc2ncnc(Nc3ccc(Oc4cccc(C(F)(F)F)c4)c(Cl)c3)c2c1`, the growth in the test with T-47D breast is 18.7%; in the test with BT-549 breast it was 81.4%; with MDA-MB-435 melanoma it was -85.7% (active); in the test on SW-620 colon, -87% (active); in the test with MCF7 breast it was -45.2% (active); in the test on HCC-2998 colon, -85.4% (active).

Regarding `O=C1c2ccccc2C(=O)C1c1ccc(Br)cc1`, the growth in the test with T-47D breast is 108%; in the test on BT-549 breast, 101%; in the test with MDA-MB-435 melanoma, 97.9%; in the test with SW-620 colon, 99.9%; with MCF7 breast, 87.7%; with HCC-2998 colon it was 98%. For the same molecule, in the test with KM12 colon, the growth was 107%.

As for `COCCn1cc(-c2csc(-c3c[nH]c4ccc(Br)cc34)n2)c2cccnc21`, the growth was -1.1% (active) with T-47D breast; 22.6% in the test on BT-549 breast; 29% in the test with MDA-MB-435 melanoma; 27.9% in the test on SW-620 colon; 12% in the test on MCF7 breast; 15.3% in the test with HCC-2998 colon. In addition, the growth in the test with KM12 colon is 13.4%.

As for `CC1(C)NCCC[C@]2(C)[C@H]3CC[C@H]4[C@H]5[C@H](C(=O)/C=C/c6cccnc6)CCC[C@]5(CO)CC[C@@]4(C)[C@]3(C)CC[C@@H]12`, the growth with T-47D breast was 81.3%; in the test on BT-549 breast, 88.2%; with MDA-MB-435 melanoma, 70.8%; in the test on SW-620 colon it was 7.51% (active); in the test on MCF7 breast, 22.1%; in the test on HCC-2998 colon, 19.7%.

With `C=C1CC[C@@H]2[C@](C)(COC(C)=O)[C@H](OC(C)=O)CC[C@@]2(C)[C@@H]1CC(Nc1ccc(S(=O)(=O)NC(C)=O)cc1)C1=CCOC1=O` (some centres undefined), the growth in the test on T-47D breast is -3.67% (active); in the test on BT-549 breast, -62.6% (active); in the test on MDA-MB-435 melanoma, -38.8% (active); in the test on SW-620 colon, -65.6% (active); in the test with MCF7 breast, -33.6% (active); in the test with HCT-116 colon it was -63.9% (active). Further, in the test with KM12 colon, the growth is -34% (active).

Turning to `CNC1=CC(=O)c2c(C(=O)OC)c(C)[n+]([O-])c(C)c2C1=O`, the growth in the test with T-47D breast is 52.4%; in the test on BT-549 breast, 88.3%; in the test with MDA-MB-435 melanoma, -17.3% (active); in the test with SW-620 colon, 42.5%; with MCF7 breast, 57%; in the test on HCC-2998 colon it was 50.1%. For the same molecule, the growth with KM12 colon was 61.3%.

`O=C(O)c1ccc(-c2ccc(/C=N/Nc3nc(Nc4ccccc4)nc(N4CCCCC4)n3)o2)cc1`: the growth was 63.7% in the test with T-47D breast; -4.12% (active) in the test with BT-549 breast; 83.2% in the test with MDA-MB-435 melanoma; 86.6% in the test with SW-620 colon; 80.1% in the test with MCF7 breast; 74.7% in the test on HCC-2998 colon. In the test with KM12 colon, the growth is 61.7%.

With `CCOC(=O)c1c(C)c2c(n1Cc1ccccc1)CSCC2=O`, the growth in the test with T-47D breast was 1.4% [100 µM] (active); in the test with BT-549 breast, -25.9% [100 µM] (active); with MDA-MB-435 melanoma it was -9.11% [100 µM] (active); with SW-620 colon it was 16.7% [100 µM]; in the test on MCF7 breast, -12.8% [100 µM] (active); in the test with HCC-2998 colon it was 17% [100 µM]. For the same molecule, the growth in the test with KM12 colon is -4.25% [100 µM] (active).

As to `CN1CCN(C(=O)[C@@]2(C)CC[C@]3(C)CC[C@]4(C)C(=CC[C@@H]5[C@@]6(C)CCC(=O)NC(C)(C)[C@@H]6CC[C@]54C)[C@@H]3C2)CC1`, the growth in the test on T-47D breast is 39.2%; in the test on BT-549 breast, 45.9%; with MDA-MB-435 melanoma, 46.1%; in the test on SW-620 colon, 19.7%; in the test with MCF7 breast, 45%; with HCT-116 colon, 21.8%. The growth in the test on KM12 colon is 46.8%.
